Shown are actives, neighbours in structure and some others; about 3.5% of the full set was active somewhere.
Autofluor counter – flagged as autofluorescent in microsphere protease counterscreen; AID 624483; 3.1% of 360,000 active; compound autofluorescence counterscreen, microsphere flow cytometry; stronger effect = higher value; fluorescence intensity (test concentration not listed); in the data active means fluorescence intensity above about 16000; inconclusive means no clear call, values can overlap the other calls
BoNT-F LC inh – BoNT F light chain protease inhibition. Multiplex microsphere protease cleavage assay, flow cytometry. inhibition, % at 10 µM. 0.22% of 360,000 active. AID 588497; in the data active means inhibition above about 35%, passing the limit was not always enough; inconclusive means no clear call, values can overlap the other calls; further: plate controls were buffer without enzyme for full effect and enzyme alone for no effect
SARS 3CLpro inh-1 – SARS-CoV 3CLpro protease inhibition; P0C6X7; inhibition, % at 6 µM; recombinant SARS-CoV 3CLpro, quenched FRET peptide cleavage; 0.14% of 290,000 active; in the data active means inhibition above about 12%
BoNT-A LC inh2 – inhibitors of Botulinum neurotoxin A light chain protease; 0.17% of 360,000 active; inhibition, % at 10 µM; multiplex microsphere protease substrate cleavage, flow cytometry; AID 588499; further: plate controls were buffer without enzyme for full effect and enzyme alone for no effect
Anthrax LF prot – anthrax lethal factor protease inhibition; P15917; multiplex microsphere protease cleavage assay, LF; inhibition, % at 10 µM; 0.12% of 360,000 active; AID 588501; further: plate controls were buffer without enzyme for full effect and enzyme alone for no effect
SARS 3CLpro inh-2 – confirmation of SARS coronavirus 3C-like protease inhibitors | shares compounds with SARS 3CLpro inh-1 | QFRET protease activity assay, 3CLpro | inhibition, % at 6 µM | 36% of 380 active; in the data active means inhibition above about 13%
* = called active by the depositor; ? = inconclusive; / = not tested or not shown. Unless noted, no stated cut-off is given here; in the data, active means inhibition above about 30%; inconclusive means no clear call, values can overlap the other calls; inactive means below that.

SMILES	Autofluor counter	BoNT-F LC inh	SARS 3CLpro inh-1	BoNT-A LC inh2	Anthrax LF prot	SARS 3CLpro inh-2
Cc1cc(=O)[nH]c(SCc2nc3ccccc3s2)n1	4516	27	2	0	-1	/
COc1cccc(-c2nnn(CC(C)=O)n2)c1	3521	-12	-7	0	2	/
Cn1c(=O)oc2cc(S(=O)(=O)NC3CCN(Cc4ccccc4)CC3)ccc21	5955	-2	-1	0	-4	/
Cc1cc(NC(=O)COn2nnc3ccc(S(C)(=O)=O)cc32)ccc1Br	3399	-9	24*	0	1	31*
Cn1ncc2c(Nc3ccc(Cl)cc3)ncnc21	?	-7	-1	-1	2	/
CCOC(=O)c1c(C)n(S(=O)(=O)c2ccc(C)cc2)c2ccc(O)c(C(=O)O)c12	5184	11	13*	1	-1	1
CCc1ccc2c(c1)C(NC(C)=O)C(=O)N2CCN1CCOCC1 (centres undefined)	3646	-44	14*	-7	-11	50*
COC(=O)CSc1nnc(-c2ccc(S(=O)(=O)N3CCCCC3)cc2)o1	9120	-4	-2	0	6	/
CCN(c1ccccc1)S(=O)(=O)c1nnc(NC(=O)c2ccccc2OC)s1	5776	-8	13*	0	2	6
COCCNC(=O)C1(C)CCN(C(=O)c2ccc(OC)c(F)c2)C1 (centres undefined)	3869	1	/	0	0	/
Cc1ccc(C(=O)c2c3ccc(C(F)(F)F)cc3[n+]([O-])n2CCC(N)=O)cc1	3990	-9	27*	0	-4	21*
OC(CSc1ccccc1Cl)CN1CCN(c2ccccc2F)CC1 (centres undefined)	10127	-7	1	-1	-4	/
O=C(O)CSc1ncccc1C(=O)O	2554	-3	-2	0	-4	/
Oc1ccccc1/C=N/Nc1nccnc1Cl	9470	-10	2	-2	-2	/
CCn1ncc(C2=NOC(C(=O)Nc3ccc(C)cc3)C2)c1C (centres undefined)	4558	13	-1	0	1	/
Cc1ccc(S(=O)(=O)/C(=C/Cl)NC(=O)c2ccccc2)cc1	2456	-4	16*	0	-2	23*
CCOc1ccc(C2C(C(=O)c3ccc(C)o3)=C(O)C(=O)N2c2nc(C)c(C(=O)OC)s2)cc1 (centres undefined)	3950	16	12*	4	3	4
CCN(CC)CCn1c(=S)[nH]c2cc3c(cc2c1=O)OCO3	23550*	-2	-9	?	-1	/
CCCCOc1cccc(C(=O)NC(=S)Nc2ccc(Cl)c(C(=O)O)c2)c1	4112	-4	0	-1	0	/
COc1cccc(NC(=O)N2CCN(c3cccc(C)c3)C(C)C2)c1 (centres undefined)	2875	1	3	0	-7	/
CCc1nnc(NS(=O)(=O)c2ccc(NC(=O)/C=C/c3ccccc3Cl)cc2)s1	4886	-1	13*	0	2	10
Cc1ccc(C(=O)N2CC(C)OC(C)C2)c(Cl)c1 (centres undefined)	?	2	-3	0	17	/
CCOC(=O)N1CCN(Cc2c(O)ccc3ccccc23)CC1	4525	?	-2	-1	-12	/
CC(C)NC(=O)c1ccc(-c2cc(C(F)(F)F)ccc2Cl)o1	22154*	-3	-3	0	-2	/
COc1cc(SC)ccc1C(=O)Nc1ccc(C)cc1C	2468	0	-1	-1	1	/
SMILES	Autofluor counter	BoNT-F LC inh	SARS 3CLpro inh-1	BoNT-A LC inh2	Anthrax LF prot	SARS 3CLpro inh-2
Cc1ccc2nc(SCC(=O)c3ccc(Cl)s3)[nH]c2c1	19540*	-2	-4	0	-3	/
Cc1ccc(C(=O)C2=C(O)C(=O)N(Cc3cccnc3)C2c2ccc(OC(C)C)cc2)o1 (centres undefined)	3476	11	13*	9	3	-7
Cc1ccc(CCNC(=O)C2CC(=O)N(C3CCCCC3)C2)cc1 (centres undefined)	5417	7	-5	0	1	/
CC(C)CC1Nc2ncnc(N3CCN(c4ccccc4)CC3)c2N(Cc2ccccc2)C1=O (centres undefined)	3368	-7	/	0	-9	/
Cn1c(Br)nc2c1c(=O)n(Cc1ccccc1)c(=O)n2C	3893	?	0	-1	2	/
Cc1ccccc1CN1CCCN(Cc2ccc(Cl)cc2)S1(=O)=O	2991	1	3	3	21	/
O=S(=O)(Nc1ncccn1)c1ccc(Cl)cc1	/	/	3	/	/	/
CC1CCCN(CCOCCOc2ccc(Br)cc2Cl)C1 (centres undefined)	2691	6	2	1	0	/
C[C@@H]1NC(=O)c2cc([N+](=O)[O-])cc(I)c2NCCCC[C@@H](C(N)=O)NC(=O)[C@H](CC(N)=O)NC1=O	/	/	14*	/	/	6
CC(C)(C)NS(=O)(=O)c1ccc(-c2csnn2)s1	3956	-10	2	1	7	/
S=C(Nc1ccc2nc(-c3ccccn3)c(-c3ccccn3)nc2c1)N1CCCCCC1	2061	5	3	20	10	/
CCOc1ccc(N(Cc2cc3ccc(C)cc3[nH]c2=O)S(=O)(=O)c2ccccc2)cc1	4345	-2	13*	2	-2	6
CCOC(=O)c1c(NC(=O)CCl)sc(CN(C)C)c1-c1ccccc1	4804	-12	31*	-1	-8	59*
CCC1CCC(N2CCN(c3ccc([N+](=O)[O-])cc3)CC2)CC1 (centres undefined)	2937	?	13*	3	-11	0
COC(=O)c1cc(-c2ccccc2)sc1N	3458	9	51*	0	-3	3
NC(=O)CCn1c(C(=O)c2cccc([N+](=O)[O-])c2)c2ccccc2[n+]1[O-]	3707	3	26*	0	0	26*
CCS(=O)(=O)N1Cc2ccccc2CC1C(=O)Nc1ccc(F)cc1 (centres undefined)	4736	2	-1	-1	1	/
CCCN(CCC)S(=O)(=O)c1ccc(NC(=O)COc2ccccc2)cc1	16179*	-1	1	?	2	/
Cc1cc(C(=O)NC2CCCc3c2cnn3-c2ccc(C(C)(C)C)cc2)n[nH]1 (centres undefined)	4631	-4	13*	-1	-1	2
CCCCOc1ccc(C(=O)Oc2cccnc2)cc1	3878	-17	19*	1	-6	14*
COc1ccc(OC)c(S(=O)(=O)N2c3cc(F)ccc3CCC2C)c1 (centres undefined)	7080	-5	-1	-1	-4	/
Cc1ccc2[nH]c(=O)c(C(c3nnnn3Cc3ccccc3)N3CCc4ccccc43)cc2c1 (centres undefined)	10065	-1	1	0	-12	/
COc1ccccc1C(=O)Nc1nc2ccccc2s1	3220	?	13*	2	9	0
Cc1ccn2c(C(=O)CSc3ccccc3)c(C)nc2c1	4235	-1	2	2	-1	/

Compound activity from PubChem BioAssay.
